Data taken from PubChem BioAssay AID2283218 (EPA ToxCast).
Calls of active or inactive are those of the source. Rule for the calls: active = hit-call score of the fitted dose curve at least 0.9, where 1 is the maximum; inactive = score below 0.9.

target: human Zeta Chain of T Cell Receptor Associated Protein Kinase 70 (ZAP70), ZAP70 (gene 7535) (UniProt P43403); test: NVS_ENZ_hZAP70: NovaScreen (NVS) Enzymatic Assay for human Zeta Chain of T Cell Receptor Associated Protein Kinase 70 (ZAP70)
Protocol: NVS_ENZ_hZAP70 is a biochemical, single-readout assay that uses extracted gene-proteins in a cell-free assay. Measurements were taken 0 hour after chemical dosing in a 96-well plate.NVS_ENZ_hZAP70 is one of one assay component(s) measured or calculated from the NVS_ENZ_hZAP70 assay. It is designed to make measurements of enzyme activity, a form of enzyme reporter, as detected with fluorescence intensity signals by Fluorescence and electrophoretic mobility shift technology.Data from the assay component NVS_ENZ_hZAP70 was analyzed into 1 assay endpoint. This assay endpoint, NVS_ENZ_hZAP70, was analyzed in the positive analysis fitting direction relative to DMSO as the negative control and baseline of activity. Using a type of enzyme reporter, loss-of-signal activity can be used to understand changes in the enzymatic activity as they relate to the gene ZAP70. Furthermore, this assay endpoint can be referred to as a primary readout, because this assay has produced multiple assay endpoints where this one serves a enzymatic activity function. To generalize the intended target to other relatable targets, this assay endpoint is annotated to the kinase intended target family, where the subfamily is non-receptor tyrosine kinase. […]

Chain of human Zeta Chain of T Cell Receptor Associated Protein Kinase 70 (ZAP70), ZAP70 (gene 7535) (P43403 whole entry, looked up): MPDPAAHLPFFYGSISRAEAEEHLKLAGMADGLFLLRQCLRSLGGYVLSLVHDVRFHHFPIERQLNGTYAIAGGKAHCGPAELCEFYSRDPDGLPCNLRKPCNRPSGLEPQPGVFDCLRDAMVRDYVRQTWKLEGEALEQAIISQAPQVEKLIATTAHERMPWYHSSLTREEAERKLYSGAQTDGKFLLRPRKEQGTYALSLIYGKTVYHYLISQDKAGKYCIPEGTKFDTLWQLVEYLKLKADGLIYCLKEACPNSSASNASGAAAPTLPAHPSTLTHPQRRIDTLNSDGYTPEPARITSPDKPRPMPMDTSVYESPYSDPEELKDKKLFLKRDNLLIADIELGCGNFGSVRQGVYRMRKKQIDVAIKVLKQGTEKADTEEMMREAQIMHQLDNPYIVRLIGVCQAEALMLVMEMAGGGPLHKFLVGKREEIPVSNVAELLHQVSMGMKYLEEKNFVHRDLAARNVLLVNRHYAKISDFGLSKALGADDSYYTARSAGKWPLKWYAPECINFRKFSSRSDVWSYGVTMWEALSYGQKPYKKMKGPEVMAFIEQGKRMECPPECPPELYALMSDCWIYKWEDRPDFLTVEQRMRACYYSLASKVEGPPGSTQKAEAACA

Compound | AC50 | outcome
O=S(=O)(O)C(F)(F)C(F)(F)C(F)(F)C(F)(F)C(F)(F)C(F)(F)C(F)(F)C(F)(F)F | 12.3 µM (active) | 
O=C(O)C(F)(F)C(F)(F)C(F)(F)C(F)(F)C(F)(F)C(F)(F)C(F)(F)F |  | inactive
